From PubChem BioAssay (NCI)
About 83,000 compounds went through this panel and 20% of them were active in at least one assay; those are over-represented in the sample as a whole.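 For each line, cells grew in 96-well plates with the test compound present at a single concentration for 48 hours.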 A number with no mark means an inactive call. Calls of active or inactive are those of the source. How the source made its calls: active means growth percent below 10; inactive means the rest.

Columns and labels:
Assay in all cases: NCI-60 one-dose screen, 48 h (100 = growth as untreated, 0 = no growth, -100 = all killed)
Details in all cases: 10 µM unless noted
[1] = system: DU-145 prostate
[2] = system: K-562 leukemia
[3] = system: MALME-3M melanoma
[4] = system: MDA-MB-231 breast
[5] = system: RXF 393 renal
[6] = system: SF-268 CNS
[7] = system: SF-295 CNS
[8] = system: SF-539 CNS
[9] = system: UACC-257 melanoma
[10] = system: M14 melanoma

| Structure (SMILES) | growth [1] | growth [2] | growth [3] | growth [4] | growth [5] | growth [6] | growth [7] | growth [8] | growth [9] | growth [10] |
| --- | --- | --- | --- | --- | --- | --- | --- | --- | --- | --- |
| Clc1ccc(CSc2nnc(-c3ccc(Cl)cc3)n2-c2ccccc2)cc1 | 95.8% | 91.3% | 86.3% | 77.7% | 57.1% | 70.2% | 78.4% | 65.1% | 87.6% | 85.4% |
| Brc1ccc(-c2cc(-c3ccc4c(c3)OC=CO4)n[nH]2)s1 | 99.1% | 31.5% | 70.3% | 90.8% | 101% | 89% | 82.6% | 85.2% | 90.7% | 75.3% |
| Cc1[nH]c(C(=O)Nc2ccc(C(=O)NCC3CCNCC3)cc2OC(C)C)c(Cl)c1Cl | 80.2% | 10.6% | 80.1% | 72.3% | 71.3% | 76.6% | 73.5% | 83.8% | 101% | 62.4% |
| N#Cc1c(-c2cccs2)cc(-c2cnccn2)nc1SCC(=O)N/N=C/c1cccs1 | 37.3% | 63.2% | 39.2% | 40.3% | -1.38% (active) | 53.7% | 48.8% | 9.8% (active) | 53.9% | 57.4% |
| CN1CCN(Cc2ccc(NC(=O)c3cncc(C#Cc4cnc5ccc(N)nn45)c3)cc2C(F)(F)F)CC1 | 17.7% | 6.78% (active) | -36.6% (active) | 2.36% (active) | -9.41% (active) | 6.31% (active) | 53.8% | 3.36% (active) | 55.3% | -1.8% (active) |
| COc1cccc2c1[C@H](OC)[C@]13O[C@@]1(C2=O)[C@H](O)[C@H](C)[C@@](O)(C(=O)[C@@H]1O[C@H]1C)[C@@H]3O | -20.6% (active) | -27% (active) | -56.7% (active) | -1.86% (active) | -77.3% (active) | -24.7% (active) | -21.8% (active) | -29% (active) | -28.3% (active) | -89.7% (active) |
| O=[N+]([O-])c1ccc(NC(=S)NNC(=S)Nc2ccc(F)cc2)cc1 | 105% | 49.8% | 90.1% | 92.4% | 104% | 95.1% | 82.3% | 94.9% | 97.8% | 92.1% |
| COc1cc(C(=O)c2cc(C(C)=O)c3c(C)cccn23)cc(OC)c1OC | 107% | 94.6% | 89.1% | 76.1% | 81.1% | 106% | 109% | 97.5% | 98.2% | 96.1% |
| Brc1cccc(-c2cc(-c3ccc4c(c3)OC=CO4)[nH]n2)c1 | 54.8% | 13.6% | 25.6% | 53.2% | 60.2% | 64.6% | 38% | 49.3% | 67.5% | 15.7% |
| O=C1C(SCc2ccccc2)=C(Cl)CN1c1ccccc1 | 102% | 62% | 94.6% | 93.1% | 105% | 105% | 97.8% | 95% | 106% | 97.7% |
| COc1ccc(-c2nc(C#N)c(N3CCC(S(=O)(=O)N4CCOCC4)CC3)o2)cc1 | 100% | 98.8% | 107% | 95.1% | 108% | 94.2% | 102% | 97.5% | 109% | 109% |
| CC[C@H](CC[C@@H](C)[C@H]1CC[C@H]2[C@@H]3CC(=O)C4=CC(=O)/C(=C/c5ccc([N+](=O)[O-])cc5)C[C@]4(C)[C@H]3CC[C@]12C)C(C)C | 104% | 81.4% | 101% | 98.2% | 120% | 108% | 97.1% | 97.3% | 110% | 89.7% |
| COC(=O)c1ccc(NC2=C(Cl)C(=O)c3nc(C)ccc3C2=O)cc1 | 68.5% | 7.53% (active) | 74.7% | 91.9% | 89.7% | 72.9% | 61.3% | 72.6% | 78.1% | 59.9% |
| C=C(C)[C@@H]1CC[C@]2(COCCCNCCCN)CC[C@]3(C)[C@H](CC[C@@H]4[C@@]5(C)CC[C@H](O)C(C)(C)[C@@H]5CC[C@]43C)[C@@H]12 | -80.8% (active) | -9.9% (active) | -83.8% (active) | -86.3% (active) | -90.9% (active) | -57.9% (active) | -85.2% (active) | -96.2% (active) | -0.281% (active) | -90.3% (active) |
| CSc1ccc(C(=NNS(=O)(=O)c2ccc(C)cc2)c2ccc(Cl)cc2)cc1 | 108% | 94.6% | 89.9% | 104% | 101% | 95.3% | 96.9% | 102% | 100% | 103% |
| CC1=C(C)C(=O)C(Nc2ccc(C)cc2)=C(Br)C1=O | 106% | -21.3% (active) | 112% | 70.1% | 97.7% | 97.3% | 98.1% | 100% | 93.8% | 106% |
| NC1CC2(CCN(c3cnc(C(=O)Nc4cc(F)cc5cccnc45)cn3)CC2)C1 | 81.3% | -13.3% (active) | 96.2% | 80.1% | 73.5% | 83.1% | 58% | 75.7% | 103% | 78.9% |
| Cn1c(SCC(=O)c2ccco2)nc2ccccc2c1=O | 106% | 92% | 98.3% | 93.8% | 124% | 102% | 104% | 96.6% | 99.7% | 97.2% |
| O=C(O)c1ccc(-n2c(=O)n(-c3cccc(C(F)(F)F)c3)c(=O)c3cc(-c4ccc(F)cc4F)ccc32)cc1 | 25.9% | 5.71% (active) | -12.8% (active) | -25.8% (active) | -1.85% (active) | 22.1% | -12.6% (active) | 17.8% | -1.96% (active) | 18.6% |
| CC(O)c1cccc(/C(N)=N/C(N)=N/c2nc3ccccc3s2)c1 (stereo not given) | 96.8% | 72% | 97% | 94.9% | 104% | 94.3% | 86.7% | 96.8% | 103% | 94.4% |
